# According to paper PMC8159961, “Exploring protein hotspots by optimized fragment pharmacophores” (Nature Communications, 2021):
# Values without a mark were called inactive. No rule for the calls is given here.
# Molecular target: histone methyltransferase SET domain containing 2 (SETD2) (Homo sapiens, UniProt Q9BYW2)
# Experiment: primary screen, binary call; higher = more effect of the substance
# Method: The Chemiluminescence assay evaluates SETD2 specific tri -methylation activity towards histone H3K36. The kit consist s of recombinant SETD2, S-adenosylmethionine and a specific H3K36me3 antibody and was performed according to the manufacturer’s protocol (Catalo g- No. 52060, https://bpsbioscience.com/setd2 -chemiluminescent-assay-kit-52060). Values were blank corrected and normalized . Enzymatic activities were calculated relative to the positive control of the kit (full enzymatic activity) and to the known SET doma in inhibitor Sinefungin28 used as negative control (complete enzymatic activity inhibition). Compounds used were diluted in DMSO.
# histone methyltransferase SET domain containing 2 (SETD2), sequence (Q9BYW2 whole entry, looked up, the tested form may be a part): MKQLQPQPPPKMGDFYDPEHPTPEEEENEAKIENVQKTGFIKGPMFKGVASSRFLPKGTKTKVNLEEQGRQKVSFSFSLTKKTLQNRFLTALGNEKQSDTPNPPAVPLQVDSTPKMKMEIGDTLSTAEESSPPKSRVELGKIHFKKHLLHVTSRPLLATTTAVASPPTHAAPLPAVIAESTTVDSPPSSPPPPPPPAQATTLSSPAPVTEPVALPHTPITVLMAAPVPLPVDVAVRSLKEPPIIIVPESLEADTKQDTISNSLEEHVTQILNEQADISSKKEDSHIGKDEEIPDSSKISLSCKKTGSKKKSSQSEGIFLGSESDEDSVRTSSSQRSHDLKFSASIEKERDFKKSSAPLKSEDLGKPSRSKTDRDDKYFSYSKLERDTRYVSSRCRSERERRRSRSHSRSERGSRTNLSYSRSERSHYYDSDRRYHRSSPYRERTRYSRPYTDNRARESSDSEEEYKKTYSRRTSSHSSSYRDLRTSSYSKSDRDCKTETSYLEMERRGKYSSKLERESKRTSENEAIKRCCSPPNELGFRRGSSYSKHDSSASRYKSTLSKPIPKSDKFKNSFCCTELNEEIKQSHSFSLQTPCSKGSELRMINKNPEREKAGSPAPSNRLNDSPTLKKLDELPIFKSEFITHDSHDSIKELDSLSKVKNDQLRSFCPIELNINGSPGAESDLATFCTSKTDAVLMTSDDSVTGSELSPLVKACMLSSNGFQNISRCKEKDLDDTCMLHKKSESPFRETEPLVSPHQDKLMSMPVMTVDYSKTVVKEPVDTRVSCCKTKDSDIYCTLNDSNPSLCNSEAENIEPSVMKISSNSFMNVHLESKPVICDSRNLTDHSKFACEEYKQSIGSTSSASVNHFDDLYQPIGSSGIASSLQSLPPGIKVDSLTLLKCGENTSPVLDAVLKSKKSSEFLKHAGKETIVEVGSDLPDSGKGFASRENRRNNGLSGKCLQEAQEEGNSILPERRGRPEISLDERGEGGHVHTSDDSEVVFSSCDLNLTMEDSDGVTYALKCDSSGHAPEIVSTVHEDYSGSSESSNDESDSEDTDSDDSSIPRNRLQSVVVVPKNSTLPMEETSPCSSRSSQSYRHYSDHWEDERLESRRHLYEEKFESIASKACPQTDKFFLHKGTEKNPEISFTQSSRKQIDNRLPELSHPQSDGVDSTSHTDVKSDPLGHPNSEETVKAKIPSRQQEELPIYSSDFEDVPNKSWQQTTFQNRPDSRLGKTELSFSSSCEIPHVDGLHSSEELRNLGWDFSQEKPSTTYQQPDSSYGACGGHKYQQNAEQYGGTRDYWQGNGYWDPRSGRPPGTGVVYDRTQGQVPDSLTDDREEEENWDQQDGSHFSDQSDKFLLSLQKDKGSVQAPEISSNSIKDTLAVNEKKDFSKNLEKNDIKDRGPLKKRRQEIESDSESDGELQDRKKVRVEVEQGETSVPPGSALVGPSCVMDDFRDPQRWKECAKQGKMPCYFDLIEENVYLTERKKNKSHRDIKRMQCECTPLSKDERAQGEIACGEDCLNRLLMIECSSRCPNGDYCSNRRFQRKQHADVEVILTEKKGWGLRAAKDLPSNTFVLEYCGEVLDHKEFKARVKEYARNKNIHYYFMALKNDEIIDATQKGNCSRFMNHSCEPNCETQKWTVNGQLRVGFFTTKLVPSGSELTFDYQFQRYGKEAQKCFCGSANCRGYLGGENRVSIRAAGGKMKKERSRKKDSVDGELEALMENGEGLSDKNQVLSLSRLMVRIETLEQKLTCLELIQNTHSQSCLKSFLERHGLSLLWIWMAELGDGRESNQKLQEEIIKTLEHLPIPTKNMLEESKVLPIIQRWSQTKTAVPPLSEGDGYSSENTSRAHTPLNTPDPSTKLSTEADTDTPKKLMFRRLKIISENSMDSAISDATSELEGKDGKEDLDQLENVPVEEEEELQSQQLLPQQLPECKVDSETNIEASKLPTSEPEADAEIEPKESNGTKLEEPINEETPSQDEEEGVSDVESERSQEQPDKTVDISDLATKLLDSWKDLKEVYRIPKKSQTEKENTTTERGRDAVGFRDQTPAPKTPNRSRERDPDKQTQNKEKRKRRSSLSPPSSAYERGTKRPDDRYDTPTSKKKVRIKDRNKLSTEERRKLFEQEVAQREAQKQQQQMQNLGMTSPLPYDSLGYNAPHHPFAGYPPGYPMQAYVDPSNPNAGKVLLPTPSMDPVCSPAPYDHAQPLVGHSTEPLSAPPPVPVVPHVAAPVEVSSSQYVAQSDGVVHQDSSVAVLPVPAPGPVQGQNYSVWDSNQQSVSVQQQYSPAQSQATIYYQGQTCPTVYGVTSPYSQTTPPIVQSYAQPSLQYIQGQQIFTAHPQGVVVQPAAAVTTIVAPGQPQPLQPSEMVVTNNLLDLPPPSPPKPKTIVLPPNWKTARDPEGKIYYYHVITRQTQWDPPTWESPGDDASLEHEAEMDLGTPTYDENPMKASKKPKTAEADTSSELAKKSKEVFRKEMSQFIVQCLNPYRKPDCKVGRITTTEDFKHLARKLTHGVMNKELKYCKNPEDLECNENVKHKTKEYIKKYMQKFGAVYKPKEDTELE
row,SMILES,SETD2
1,O=C1CCN(c2ccccn2)CC1,0
2,O=C(c1ccncc1)N1CCNCC1,0
3,CCc1nccn1CC(=O)O,0
4,O=C(NC1CC1)c1ccccc1O,0
5,O=C1CSC(Nc2ccc(F)cc2)=N1,0
6,O=C1CCC(=O)N(c2ccccc2)N1,0
7,COc1ccccc1CC1CCNCC1.Cl,0
8,CCCN1C(=O)CC(=O)NC1=S,0
9,CC(=O)c1sc(-c2ccc(O)cc2)nc1C,0
10,NC(c1ccccc1)c1ccccc1,0
11,NC1CCc2ccccc21 (stereo not shown),0
12,CS(=O)(=O)c1ccc(OC(F)(F)F)cc1,0
13,CS(=O)(=O)Nc1ccc(C(=O)O)cc1,1 (active)
14,Cc1cc(C)c2c(=O)[nH]n(C)c2n1,0
15,Cc1ccc(C)n1Cc1ccccc1Cl,0
16,c1ccc2oc(C3CCCNC3)nc2c1 (stereo not shown),0
17,O=C1NC(=O)C2(CCc3ccccc32)N1 (stereo not shown),0
18,Brc1ccc(-c2ccon2)cc1,0
19,O=C(O)C1CCN(c2ncccn2)CC1,0
20,O=C(c1ccccc1)N1CCC(CO)CC1,0

row,SMILES,SETD2
1,NCC1(c2ccccc2)CCOCC1,0
2,COc1ccc(CN2CCNCC2)cc1F,0
3,Nc1nnc(-c2cccs2)[nH]1,0
4,O=c1[nH]c2c(s1)CCC2,0
5,O=C1NC2(CCCC2)Nc2ccccc21,0
6,N#CC1CCS(=O)(=O)C1 (stereo not shown),0
7,Cn1c(N)nc2ccccc21,1 (active)
8,O=C(CN1CCNCC1)c1ccccc1,0
9,CC1C(=O)NC(=O)N1c1ccc(Cl)cc1 (stereo not shown),0
10,CCN(CC)c1cccc(C)c1,0
11,O=C(c1ccccc1F)N1CCNCC1,0
12,Cn1c(CO)nc2ccccc21,0
13,CC(=O)c1ccc2c(c1)CCCN2,0
14,Cc1nc(-c2ccccc2)cs1,0
15,COc1ccccc1N1CCNCC1,0
16,CCn1cnc2ccccc21,0
17,N[C@H]1c2ccccc2C[C@H]1CO,0
18,c1ccc2c(N3CCNCC3)ccnc2c1,0
19,C1=C[C@H]2O[C@@H]1c1ccccc12,0
20,O=C(O)c1cnc(-c2ccccc2)s1,0
